PubChem BioAssay AID1159580 (chemical genetic matrix, 2015)
Where “and” joins values, the source holds several entries; their conditions need not be identical. Identical values can stand only once. In all, about 5,500 compounds went through this assay and about 2,000 (36%) were called active. Roughly 18% stayed inconclusive and do not appear here. No stated cut-off is given here; in the data, active means normalized growth mostly below about 0.91 (no sharp cut-off); inconclusive means no clear call, values can overlap the other calls; inactive means mostly above about 0.92. This is one part of the list.

Assay: chemical genetic growth profiling, strain panel (AID 1159580);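 further: tested at 20 µM; growth read once vehicle control cultures reached saturation at 30 °C; 1 = growth at the plate median or of vehicle wells; lower values mean less growth of the strain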
Conditions: S. cerevisiae deletion strains, growth OD

Measured: normalized growth

CCCCCCCCCc1ccc(O)cc1
active: locus YAL013W, strain DEP1, hits give low values 0.118 | locus YAL021C, strain ccr4, hits give low values 0.0845 | locus YAL026C, strain drs2, hits give low values 0.0626 | locus YAL030W, strain snc1, hits give low values 0.0571 | locus YBL061C, strain skt5, hits give low values 0.0594 | locus YBR009C, strain hhf1, hits give low values 0.0563 | locus YBR021W, strain FUR4, hits give low values 0.215 | locus YBR023C, strain chs3, hits give low values 0.0626 | locus YBR171W, strain sec66, hits give low values 0.0781 | locus YBR229C, strain ROT2, hits give low values 0.144 | locus YBR231C, strain swc5, hits give low values 0.0635 | locus YBR279W, strain paf1, hits give low values 0.066 | locus YCL011C, strain gbp2, hits give low values 0.0546 | locus YCL016C, strain dcc1, hits give low values 0.0648 | locus YCL029C, strain bik1, hits give low values 0.617 | locus YCL061C, strain MRC1, hits give low values 0.0666 | locus YCL069W, strain vba3, hits give low values 0.0655 | locus YCR088W, strain abp1, hits give low values 0.0637 | locus YDL005C, strain med2, hits give low values 0.0719 | locus YDL035C, strain GPR1, hits give low values 0.0859 | locus YDL040C, strain nat1, hits give low values 0.0822 | locus YDL074C, strain BRE1, hits give low values 0.0981 | locus YDL101C, strain DUN1, hits give low values 0.1 | locus YDL134C, strain PPH21, hits give low values 0.0971 | locus YDL192W, strain arf1, hits give low values 0.411 | locus YDR001C, strain nth1, hits give low values 0.0685 | locus YDR069C, strain doa4, hits give low values 0.115 | locus YDR101C, strain arx1, hits give low values 0.721 | locus YDR137W, strain rgp1, hits give low values 0.101 | locus YDR150W, strain NUM1, hits give low values 0.529 | locus YDR159W, strain sac3, hits give low values 0.0748 | locus YDR162C, strain NBP2, hits give low values 0.102 | locus YDR195W, strain ref2 0.0909 | locus YDR297W, strain sur2, hits give low values 0.0579 | locus YDR318W, strain mcm21, hits give low values 0.58 | locus YDR334W, strain swr1, hits give low values 0.0683 | locus YDR335W, strain msn5, hits give low values 0.06 | locus YDR388W, hits give low values 0.678 | locus YDR392W, strain spt3, hits give low values 0.0671 | locus YDR502C, strain sam2, hits give low values 0.8 | locus YEL003W, strain gim4, hits give low values 0.0581 | locus YEL037C, strain rad23, hits give low values 0.0885 | locus YEL061C, strain CIN8 (second series), hits give low values 0.059 | locus YEL061C, strain CIN8, hits give low values 0.131 | locus YER015W, strain faa2, hits give low values 0.0639 | locus YER016W, strain bim1, hits give low values 0.0583 | locus YER110C, hits give low values 0.603 | locus YER111C, strain swi4, hits give low values 0.0713 | locus YER155C, strain BEM2 (second series), hits give low values 0.504 | locus YER155C, strain BEM2, hits give low values 0.101 | locus YER167W, strain BCK2, hits give low values 0.117 | locus YFR010W, strain ubp6, hits give low values 0.0798 | locus YGL078C, strain dbp3, hits give low values 0.885 | locus YGL086W, strain mad1, hits give low values 0.697 | locus YGL167C, strain pmr1, hits give low values 0.0729 | locus YGL173C, strain kem1, hits give low values 0.0956 | locus YGL227W, strain vid30, hits give low values 0.0725 | locus YGL240W, strain doc1, hits give low values 0.157 | locus YGL248W, strain PDE1, hits give low values 0.181 | locus YGL253W, strain hxk2, hits give low values 0.0662 | locus YGR078C, strain PAC10, hits give low values 0.174 | locus YGR135W, strain pre9, hits give low values 0.842 | locus YGR229C, strain SMI1, hits give low values 0.0784 | locus YGR252W, strain gcn5, hits give low values 0.518 | locus YHR013C, strain ard1, hits give low values 0.102 | locus YHR027C, strain rpn1, hits give low values 0.0645 | locus YHR030C, strain SLT2, hits give low values 0.0665 and 0.09 | locus YHR079C, strain IRE1 (second series), hits give low values 0.488 | locus YHR079C, strain IRE1, hits give low values 0.107 | locus YHR094C, strain hxt1, hits give low values 0.87 | locus YHR129C, strain ARP1, hits give low values 0.173 | locus YHR142W, strain chs7, hits give low values 0.064 | locus YHR200W, strain rpn10, hits give low values 0.577 | locus YIL066C, strain RNR3, hits give low values 0.116 | locus YIL073C, strain SPO22, hits give low values 0.182 | locus YIL125W, strain kgd1, hits give low values 0.405 | locus YIR030C, strain dcg1, hits give low values 0.762 | locus YJL092W, strain hpr5, hits give low values 0.0838 | locus YJL095W, strain BCK1 (second series), hits give low values 0.0552 | locus YJL095W, strain BCK1, hits give low values 0.0671 and 0.102 | locus YJL115W, strain asf1, hits give low values 0.113 | locus YJL129C, strain trk1, hits give low values 0.0774 | locus YJL134W, strain LCB3, hits give low values 0.308 | locus YJL154C, strain vps35, hits give low values 0.0618 | locus YJL164C, strain tpk1, hits give low values 0.0542 | locus YJL166W, strain qcr8, hits give low values 0.057 | locus YJL187C, strain SWE1 (second series), hits give low values 0.193 | locus YJL187C, strain SWE1, hits give low values 0.06 | locus YJR043C, strain POL32, hits give low values 0.107 | locus YJR066W, strain TOR1, hits give low values -0.000468
inactive: locus YDL185W, strain tfp1, hits give low values 0.929 | locus YJL168C, strain set2, hits give low values 0.992
